Measurements reported in the supplement of paper PMC11732987, “Enantioselective OTUD7B fragment discovery through chemoproteomics screening and high-throughput optimisation” (Communications Chemistry, 2025).

Key:
Experiment in all cases: log2 ratio of Biotin-Ahx-Ub-VS probe labelling (fragment/DMSO); higher = less target engagement (more negative = stronger competition), active = hit call of the paper (q ≤ 0.05, log2 ratio ≤ -1)
Conditions in all cases: compound concentration: 200 uM; treatment time: 3 h
[1] = target: USP34 (UniProt Q70CQ2)
Summary of the method: (§1)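 Each value is an average log2 ratio of fragment to vehicle, tested by unpaired t-test. The underlying Spectronaut label-free quantities were global-median-normalised, and only proteins with ≥2 unique peptides were included. Triplicate HEK293T lysate samples (495 µg) were exposed to fragment at 200 µM or vehicle for 3 h, then to Biotin-Ahx-Ub-VS at 0.5 µM final for 1 h, before NeutrAvidin enrichment of labelled DUBs, LysC and trypsin digestion, and diaPASEF LC-MS/MS.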

[2] = target: T1, USP36 (UniProt Q9P275)
T1 sequence (whole entry): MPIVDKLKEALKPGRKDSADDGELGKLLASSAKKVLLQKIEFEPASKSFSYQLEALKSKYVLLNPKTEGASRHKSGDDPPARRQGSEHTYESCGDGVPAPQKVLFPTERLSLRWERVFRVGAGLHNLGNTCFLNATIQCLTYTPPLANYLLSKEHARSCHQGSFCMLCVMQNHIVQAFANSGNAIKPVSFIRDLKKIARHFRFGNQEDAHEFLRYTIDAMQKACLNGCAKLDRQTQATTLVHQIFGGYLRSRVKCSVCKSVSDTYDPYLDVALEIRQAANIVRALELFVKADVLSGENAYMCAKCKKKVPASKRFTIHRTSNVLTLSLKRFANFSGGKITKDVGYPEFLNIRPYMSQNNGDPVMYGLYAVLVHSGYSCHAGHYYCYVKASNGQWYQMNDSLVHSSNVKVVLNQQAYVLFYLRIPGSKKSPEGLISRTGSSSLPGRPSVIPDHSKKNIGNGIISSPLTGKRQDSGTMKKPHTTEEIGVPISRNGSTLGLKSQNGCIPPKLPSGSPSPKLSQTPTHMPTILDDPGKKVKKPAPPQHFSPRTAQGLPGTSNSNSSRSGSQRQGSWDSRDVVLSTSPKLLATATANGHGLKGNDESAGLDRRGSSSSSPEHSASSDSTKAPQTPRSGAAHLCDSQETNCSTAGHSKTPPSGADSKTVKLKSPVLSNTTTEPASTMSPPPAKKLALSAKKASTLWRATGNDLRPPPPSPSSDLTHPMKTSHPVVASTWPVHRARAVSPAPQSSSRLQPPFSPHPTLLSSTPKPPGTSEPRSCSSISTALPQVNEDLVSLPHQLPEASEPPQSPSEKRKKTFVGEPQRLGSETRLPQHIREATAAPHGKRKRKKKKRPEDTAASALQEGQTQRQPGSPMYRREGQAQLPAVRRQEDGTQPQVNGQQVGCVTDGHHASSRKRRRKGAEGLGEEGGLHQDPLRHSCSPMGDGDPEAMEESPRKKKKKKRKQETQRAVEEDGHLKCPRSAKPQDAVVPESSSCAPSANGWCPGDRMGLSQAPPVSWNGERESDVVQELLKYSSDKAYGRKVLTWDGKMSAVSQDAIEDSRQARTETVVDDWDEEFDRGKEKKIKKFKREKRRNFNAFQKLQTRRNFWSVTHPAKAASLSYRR
Summary of the method: as §1

[3] = target: T2, USP38 (UniProt Q8NB14)
T2 sequence (whole entry): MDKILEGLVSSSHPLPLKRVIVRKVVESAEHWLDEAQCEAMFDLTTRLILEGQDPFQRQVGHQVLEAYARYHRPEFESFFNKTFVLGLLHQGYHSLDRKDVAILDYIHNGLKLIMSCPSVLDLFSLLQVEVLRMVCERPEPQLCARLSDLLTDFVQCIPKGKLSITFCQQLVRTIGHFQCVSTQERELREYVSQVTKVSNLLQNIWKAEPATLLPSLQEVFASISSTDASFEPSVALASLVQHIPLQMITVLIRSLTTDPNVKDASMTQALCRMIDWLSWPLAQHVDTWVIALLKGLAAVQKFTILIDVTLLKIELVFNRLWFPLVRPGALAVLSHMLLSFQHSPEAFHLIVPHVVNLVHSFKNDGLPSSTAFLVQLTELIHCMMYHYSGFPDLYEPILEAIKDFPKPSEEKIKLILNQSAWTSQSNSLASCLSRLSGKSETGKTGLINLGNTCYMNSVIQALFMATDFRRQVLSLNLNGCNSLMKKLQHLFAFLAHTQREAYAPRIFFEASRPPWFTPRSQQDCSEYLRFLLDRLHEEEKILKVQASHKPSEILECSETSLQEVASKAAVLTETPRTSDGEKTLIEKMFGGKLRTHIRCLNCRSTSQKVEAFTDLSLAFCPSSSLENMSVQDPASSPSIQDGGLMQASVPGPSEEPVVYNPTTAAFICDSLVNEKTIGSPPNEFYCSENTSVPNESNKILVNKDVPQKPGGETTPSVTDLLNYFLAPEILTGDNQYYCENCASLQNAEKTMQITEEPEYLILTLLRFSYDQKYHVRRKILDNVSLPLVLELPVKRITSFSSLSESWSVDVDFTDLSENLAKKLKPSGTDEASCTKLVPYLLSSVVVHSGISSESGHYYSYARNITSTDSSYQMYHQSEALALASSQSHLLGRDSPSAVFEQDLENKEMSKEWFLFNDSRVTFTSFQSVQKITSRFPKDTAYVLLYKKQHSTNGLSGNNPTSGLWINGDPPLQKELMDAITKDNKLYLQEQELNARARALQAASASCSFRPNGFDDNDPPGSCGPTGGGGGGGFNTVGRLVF
Summary of the method: as §1

[4] = target: T3, USP39 (UniProt Q53GS9)
T3 sequence (whole entry): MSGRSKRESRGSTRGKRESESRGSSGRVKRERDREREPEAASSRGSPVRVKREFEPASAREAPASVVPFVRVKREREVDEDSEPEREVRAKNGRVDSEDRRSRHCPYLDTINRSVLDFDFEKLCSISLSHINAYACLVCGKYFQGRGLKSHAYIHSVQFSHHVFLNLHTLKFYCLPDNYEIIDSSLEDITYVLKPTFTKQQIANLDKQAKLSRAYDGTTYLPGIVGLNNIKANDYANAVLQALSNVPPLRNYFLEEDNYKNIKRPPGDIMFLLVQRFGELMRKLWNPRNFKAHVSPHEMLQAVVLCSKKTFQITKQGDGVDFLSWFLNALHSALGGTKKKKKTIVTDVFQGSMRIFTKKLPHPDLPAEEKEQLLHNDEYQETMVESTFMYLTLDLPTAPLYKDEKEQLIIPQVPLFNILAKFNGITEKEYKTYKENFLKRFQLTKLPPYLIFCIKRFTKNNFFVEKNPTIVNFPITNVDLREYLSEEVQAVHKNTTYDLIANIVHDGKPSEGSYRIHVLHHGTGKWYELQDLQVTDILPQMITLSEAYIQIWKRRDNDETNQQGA
Summary of the method: as §1

[5] = target: T4, USP4 (UniProt Q13107)
T4 sequence (whole entry): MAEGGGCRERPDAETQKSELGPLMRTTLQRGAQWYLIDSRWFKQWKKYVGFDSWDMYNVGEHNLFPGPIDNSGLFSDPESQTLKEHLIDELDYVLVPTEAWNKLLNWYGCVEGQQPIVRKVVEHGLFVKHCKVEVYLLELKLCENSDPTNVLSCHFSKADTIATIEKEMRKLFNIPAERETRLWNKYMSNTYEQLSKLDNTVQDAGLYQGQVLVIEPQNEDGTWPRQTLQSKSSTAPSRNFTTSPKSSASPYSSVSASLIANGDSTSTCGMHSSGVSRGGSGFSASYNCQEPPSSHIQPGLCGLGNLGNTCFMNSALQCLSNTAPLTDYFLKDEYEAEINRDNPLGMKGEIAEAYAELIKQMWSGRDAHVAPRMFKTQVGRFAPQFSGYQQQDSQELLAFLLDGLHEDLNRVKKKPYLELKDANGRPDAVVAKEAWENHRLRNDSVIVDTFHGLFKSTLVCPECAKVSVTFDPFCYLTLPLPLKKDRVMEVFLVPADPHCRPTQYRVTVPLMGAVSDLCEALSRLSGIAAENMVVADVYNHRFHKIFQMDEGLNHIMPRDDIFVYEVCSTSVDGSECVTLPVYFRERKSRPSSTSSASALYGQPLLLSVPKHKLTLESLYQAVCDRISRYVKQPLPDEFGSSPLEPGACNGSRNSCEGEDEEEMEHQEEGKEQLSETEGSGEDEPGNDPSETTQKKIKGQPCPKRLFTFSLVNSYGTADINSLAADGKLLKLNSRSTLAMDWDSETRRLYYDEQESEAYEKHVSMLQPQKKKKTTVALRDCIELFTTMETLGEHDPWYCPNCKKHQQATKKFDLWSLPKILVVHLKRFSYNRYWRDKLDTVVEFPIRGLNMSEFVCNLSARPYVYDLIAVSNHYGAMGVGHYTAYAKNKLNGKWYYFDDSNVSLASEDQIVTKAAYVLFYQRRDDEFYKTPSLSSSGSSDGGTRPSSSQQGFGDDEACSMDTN
Summary of the method: as §1

Measured: log2 ratio of Biotin-Ahx-Ub-VS probe labelling

USP34, sequence (Q70CQ2 whole entry, the tested form may be a part): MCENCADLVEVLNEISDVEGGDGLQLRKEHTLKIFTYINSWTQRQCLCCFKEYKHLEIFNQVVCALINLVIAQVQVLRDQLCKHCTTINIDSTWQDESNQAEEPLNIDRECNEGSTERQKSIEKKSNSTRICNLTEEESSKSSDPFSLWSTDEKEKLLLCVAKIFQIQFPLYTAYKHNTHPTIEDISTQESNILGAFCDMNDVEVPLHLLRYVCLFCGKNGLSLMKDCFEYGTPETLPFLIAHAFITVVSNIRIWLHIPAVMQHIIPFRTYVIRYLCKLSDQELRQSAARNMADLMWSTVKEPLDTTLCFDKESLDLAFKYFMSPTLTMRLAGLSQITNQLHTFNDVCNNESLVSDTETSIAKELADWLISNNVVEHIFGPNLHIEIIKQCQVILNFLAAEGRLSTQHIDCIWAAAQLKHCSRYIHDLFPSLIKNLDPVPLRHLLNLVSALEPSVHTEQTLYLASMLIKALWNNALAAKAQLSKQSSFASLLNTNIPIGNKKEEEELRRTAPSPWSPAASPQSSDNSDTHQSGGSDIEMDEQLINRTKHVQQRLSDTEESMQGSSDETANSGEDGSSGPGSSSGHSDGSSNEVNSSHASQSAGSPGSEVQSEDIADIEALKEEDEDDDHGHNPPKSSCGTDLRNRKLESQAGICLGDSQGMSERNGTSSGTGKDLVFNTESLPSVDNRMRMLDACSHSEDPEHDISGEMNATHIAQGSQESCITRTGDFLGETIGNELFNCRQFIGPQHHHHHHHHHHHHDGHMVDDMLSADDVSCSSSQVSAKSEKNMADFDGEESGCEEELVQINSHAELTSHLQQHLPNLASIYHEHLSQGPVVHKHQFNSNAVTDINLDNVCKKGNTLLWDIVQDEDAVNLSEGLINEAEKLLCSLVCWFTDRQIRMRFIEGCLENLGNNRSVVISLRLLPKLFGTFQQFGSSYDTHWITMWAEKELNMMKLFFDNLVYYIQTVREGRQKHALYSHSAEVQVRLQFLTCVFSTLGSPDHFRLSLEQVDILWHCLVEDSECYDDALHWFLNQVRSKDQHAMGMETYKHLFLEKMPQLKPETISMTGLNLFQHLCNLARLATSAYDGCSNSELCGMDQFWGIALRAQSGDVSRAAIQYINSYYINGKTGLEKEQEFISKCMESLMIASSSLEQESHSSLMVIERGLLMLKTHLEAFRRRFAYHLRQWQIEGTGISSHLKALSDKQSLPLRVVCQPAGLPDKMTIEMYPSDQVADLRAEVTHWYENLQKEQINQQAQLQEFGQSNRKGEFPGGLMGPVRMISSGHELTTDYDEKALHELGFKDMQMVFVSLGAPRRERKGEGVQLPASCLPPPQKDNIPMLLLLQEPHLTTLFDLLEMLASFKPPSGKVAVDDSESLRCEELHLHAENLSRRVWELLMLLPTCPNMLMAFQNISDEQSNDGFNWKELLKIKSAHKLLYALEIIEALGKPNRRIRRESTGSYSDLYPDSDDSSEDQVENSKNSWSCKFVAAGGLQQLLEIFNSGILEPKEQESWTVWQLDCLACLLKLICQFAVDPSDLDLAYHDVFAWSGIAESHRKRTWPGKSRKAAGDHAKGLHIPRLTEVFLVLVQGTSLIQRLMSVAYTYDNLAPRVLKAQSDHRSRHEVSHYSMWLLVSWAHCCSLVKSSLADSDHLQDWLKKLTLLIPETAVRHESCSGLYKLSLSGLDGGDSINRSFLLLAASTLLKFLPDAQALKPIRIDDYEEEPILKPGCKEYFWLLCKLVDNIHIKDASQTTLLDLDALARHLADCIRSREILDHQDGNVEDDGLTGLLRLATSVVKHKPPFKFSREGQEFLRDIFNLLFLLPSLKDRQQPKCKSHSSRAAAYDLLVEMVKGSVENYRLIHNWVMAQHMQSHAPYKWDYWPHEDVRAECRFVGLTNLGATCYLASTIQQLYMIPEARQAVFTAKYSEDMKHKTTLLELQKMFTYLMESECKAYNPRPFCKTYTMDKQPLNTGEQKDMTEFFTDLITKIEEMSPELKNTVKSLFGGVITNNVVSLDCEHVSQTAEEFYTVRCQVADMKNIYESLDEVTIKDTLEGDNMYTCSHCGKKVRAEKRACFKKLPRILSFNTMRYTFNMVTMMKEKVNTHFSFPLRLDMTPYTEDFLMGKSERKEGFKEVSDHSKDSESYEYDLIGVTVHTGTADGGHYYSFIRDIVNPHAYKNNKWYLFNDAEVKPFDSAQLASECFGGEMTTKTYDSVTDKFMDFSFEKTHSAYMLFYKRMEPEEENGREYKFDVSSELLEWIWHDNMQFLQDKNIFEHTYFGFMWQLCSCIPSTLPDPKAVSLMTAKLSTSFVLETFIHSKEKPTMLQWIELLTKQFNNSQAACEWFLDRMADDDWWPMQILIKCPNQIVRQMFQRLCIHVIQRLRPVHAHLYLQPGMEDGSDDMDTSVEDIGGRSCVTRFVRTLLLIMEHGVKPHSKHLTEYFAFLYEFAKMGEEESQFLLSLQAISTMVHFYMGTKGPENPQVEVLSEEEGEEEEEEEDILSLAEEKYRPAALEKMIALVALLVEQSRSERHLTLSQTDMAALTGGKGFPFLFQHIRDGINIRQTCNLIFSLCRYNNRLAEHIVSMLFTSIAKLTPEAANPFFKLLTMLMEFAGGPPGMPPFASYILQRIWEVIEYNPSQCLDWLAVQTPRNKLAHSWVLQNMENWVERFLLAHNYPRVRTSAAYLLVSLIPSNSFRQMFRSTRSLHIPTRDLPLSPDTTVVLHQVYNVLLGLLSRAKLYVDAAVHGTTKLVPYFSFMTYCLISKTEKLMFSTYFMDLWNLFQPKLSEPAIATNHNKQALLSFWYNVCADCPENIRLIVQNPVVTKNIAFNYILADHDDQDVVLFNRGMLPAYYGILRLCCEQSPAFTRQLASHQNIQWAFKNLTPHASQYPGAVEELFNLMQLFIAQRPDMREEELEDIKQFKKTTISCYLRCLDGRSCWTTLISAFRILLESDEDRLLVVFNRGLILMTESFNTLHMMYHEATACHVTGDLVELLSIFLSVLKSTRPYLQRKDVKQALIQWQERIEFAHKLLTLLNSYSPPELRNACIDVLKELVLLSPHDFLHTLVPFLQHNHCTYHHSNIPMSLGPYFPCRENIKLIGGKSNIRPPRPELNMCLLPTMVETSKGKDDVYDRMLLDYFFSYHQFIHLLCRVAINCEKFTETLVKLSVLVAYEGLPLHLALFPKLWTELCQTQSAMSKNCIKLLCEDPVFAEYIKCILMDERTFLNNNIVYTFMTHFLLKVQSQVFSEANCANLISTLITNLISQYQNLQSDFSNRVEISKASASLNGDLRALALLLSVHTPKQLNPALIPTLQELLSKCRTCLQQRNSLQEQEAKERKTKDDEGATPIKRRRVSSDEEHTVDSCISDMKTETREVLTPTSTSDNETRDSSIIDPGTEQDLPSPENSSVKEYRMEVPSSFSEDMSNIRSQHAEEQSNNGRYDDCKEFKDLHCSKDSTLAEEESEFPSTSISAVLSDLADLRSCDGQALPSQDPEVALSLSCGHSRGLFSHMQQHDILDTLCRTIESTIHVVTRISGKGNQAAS

O=C(CCl)Nc1cc2c(cc1Cl)OCCCO2
inactive: [1] 0.0191 | [2] -0.11 | [3] 0.0869 | [4] 0.0922 | [5] 0.154
